Results from PubChem BioAssay (NCI).
About 79,000 compounds went through this panel and 15% of them were active in at least one assay; those are over-represented in the sample as a whole. The source made the active and inactive calls. Cut-off read from the data, not from the text of the source: active = growth inhibition above about 70%; inactive = the rest.

Experiment: NCI Yeast Anticancer Drug Screen. Data for the rad50 strain (AID 155);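 note: 0% = growth of vehicle-only cultures of the same strain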
Conditions: S. cerevisiae rad50 strain growth inhibition; at 50.0 µM; active compounds read high
Procedure, shortened: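 Yeast carrying a defined DNA repair defect were exposed to test compounds, and growth was compared with vehicle-treated controls to give percent inhibition.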
With `Nc1cc(S(=O)(=O)O)cc2ccc(S(=O)(=O)O)cc12` the growth inhibition was -4.15% (inactive).
For `Cc1cc(=O)oc2c(C)c(O)ccc12`, the growth inhibition was 0% (inactive).
With `O=C(OC(=O)c1cccnc1)c1cccnc1` the growth inhibition was -30.2% (inactive).
In the case of `O=[N+]([O-])c1ccc(N=Nc2ccc(O)c3c(O)cc(S(=O)(=O)O)cc23)cc1S(=O)(=O)O`, the growth inhibition is reported as 30.6% (inactive).
In the case of `Cc1cccc2c(=O)[nH]c(=O)[nH]c12`, the growth inhibition is reported as -14.2% (inactive).
For `CC(C)N(C(=O)C12C3C4C5C3C1(C(=O)N(C(C)C)C(C)C)C5C42)C(C)C` (stereo unspecified), the growth inhibition was 16.5% (inactive).
For `Nc1ccc(/C(=N\O)c2ccccc2)cc1`, the growth inhibition was 19.6% (inactive).
In the case of `Cc1ccc(C(C)C)cc1NC(=O)/C=C/c1ccccc1`, the growth inhibition is reported as 10.2% (inactive).
With `COc1ccc(OC)c(-c2cc(C(=O)O)c3cc4ccccc4cc3n2)c1` the growth inhibition was 5.85% (inactive).
In the case of `CCC12CC3(C(=O)OC)OC1C(O)CN1CCc4c(n3c3cc(OC)ccc43)C12` (stereo unspecified), the growth inhibition is reported as 6.9% (inactive).
In the case of `Cc1cc(=O)oc2nc(-c3ccccc3)[nH]c(=O)c12`, the growth inhibition is reported as 0.3% (inactive).
In the case of `CCOC(=O)Nc1ccc(S(=O)(=O)c2ccc(Nc3ccnc4cc(Cl)ccc34)cc2)cc1`, the growth inhibition is reported as 17.1% (inactive).
In the case of `O=S(=O)(/C=C/c1ccc(Cl)cc1Cl)Cc1ccccc1CS(=O)(=O)/C=C/c1ccc(Cl)cc1Cl`, the growth inhibition is reported as 4.85% (inactive).
With `Nc1nc(N)c(Nc2ccc(Cl)cc2)c(Cl)n1` the growth inhibition was 50% (inactive).
For `CCCCN(CCCC)C(=O)C(O)C(=O)N(CCCC)CCCC`, the growth inhibition was -5.05% (inactive).
In the case of `CC(=O)Oc1nnc(OC(C)=O)c2cc(N)ccc12`, the growth inhibition is reported as -13.3% (inactive).
